PubChem BioAssay (NCATS)
Records with an inconclusive call do not appear. The source made the active and inactive calls. Calls come from the whole dose curve; as a rule, active = well fitted inhibition curve with a large enough effect; inconclusive = small, poorly fitted or top-dose-only effect; inactive = flat fitted curve, though single readings scatter.

Key:
Assay in all cases: qHTS profiling for inhibitors of Plasmodium falciparum proliferation (AID 504749); note: nearly all actives have a fitted effect of over 60% in size
Settings in all cases: P. falciparum in erythrocytes, SYBR Green DNA, 72 h; series mostly up to 28.7 µM
CP297 = tested on: CP297
How it was run: (§1)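 Three-day growth assay of blood-stage parasites in erythrocytes (0.3% parasitemia, 2.5% hematocrit) at 37 C, 5% CO2, quantified by SYBR Green DNA staining after overnight detergent lysis.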

CP305 = tested on: CP305
How it was run: as §1

CP315 = tested on: CP315
How it was run: as §1

CP325 = tested on: CP325
How it was run: as §1

CP329 = tested on: CP329
How it was run: as §1

CP335 = tested on: CP335
How it was run: as §1

DFO2036 = tested on: DFO2036
How it was run: as §1

DIV14 = tested on: DIV14
How it was run: as §1

DIV17 = tested on: DIV17
How it was run: as §1

DIV30 = tested on: DIV30
How it was run: as §1

Dd2 = tested on: Dd2
How it was run: as §1

ECU = tested on: ECU
How it was run: as §1

FAB9 = tested on: FAB9
How it was run: as §1

GB4 = tested on: GB4
How it was run: as §1

HB3 = tested on: HB3
How it was run: as §1

ICS = tested on: ICS
How it was run: as §1

JCK = tested on: JCK
How it was run: as §1

N140 = tested on: N140
How it was run: as §1

P93_24 = tested on: P93_24
How it was run: as §1

P94_40 = tested on: P94_40
How it was run: as §1

Measured: Potency

Cc1[nH]c(=O)c(C#N)cc1-c1ccncc1
inactive: CP297 | CP305 | CP315 | CP325 | CP329 | CP335 | DFO2036 | DIV14 | DIV17 | DIV30 | Dd2 | ECU | FAB9 | GB4 | HB3 | ICS | JCK | N140 | P93_24 | P94_40

O=C1CCC(N2C(=O)c3ccccc3C2=O)C(=O)N1 (stereo not given)
inactive: CP297 | CP305 | CP315 | CP325 | CP329 | CP335 | DFO2036 | DIV14 | DIV17 | DIV30 | Dd2 | ECU | FAB9 | GB4 | HB3 | ICS | JCK | N140 | P93_24 | P94_40

CC(C)NCC(O)COc1ccc(COCCOC(C)C)cc1 (stereo not given)
inactive: CP297 | CP305 | CP315 | CP325 | CP329 | CP335 | DFO2036 | DIV14 | DIV17 | DIV30 | Dd2 | ECU | FAB9 | GB4 | HB3 | ICS | JCK | N140 | P93_24 | P94_40

Nc1nc2c(ncn2COCCO)c(=O)[nH]1
inactive: CP297 | CP305 | CP315 | CP325 | CP329 | CP335 | DFO2036 | DIV14 | DIV17 | DIV30 | Dd2 | ECU | FAB9 | GB4 | HB3 | ICS | JCK | N140 | P93_24 | P94_40

NCCCC(N)(C(=O)O)C(F)F (stereo not given)
inactive: CP297 | CP305 | CP315 | CP325 | CP329 | CP335 | DFO2036 | DIV14 | DIV17 | DIV30 | Dd2 | ECU | FAB9 | GB4 | HB3 | ICS | JCK | N140 | P93_24 | P94_40

CCCCNc1cc(C(=O)O)cc(S(N)(=O)=O)c1Oc1ccccc1
inactive: CP297 | CP305 | CP315 | CP325 | CP329 | CP335 | DFO2036 | DIV14 | DIV17 | DIV30 | Dd2 | ECU | FAB9 | GB4 | HB3 | ICS | JCK | N140 | P93_24 | P94_40

O=c1[nH]cnc2[nH]ncc12
inactive: CP297 | CP305 | CP315 | CP325 | CP329 | CP335 | DFO2036 | DIV14 | DIV17 | DIV30 | Dd2 | ECU | FAB9 | GB4 | HB3 | ICS | JCK | N140 | P93_24 | P94_40

Cc1[nH]c(=O)c(C#N)cc1-c1ccc2nccn2c1
inactive: CP297 | CP305 | CP315 | CP325 | CP329 | CP335 | DFO2036 | DIV14 | DIV17 | DIV30 | Dd2 | ECU | FAB9 | GB4 | HB3 | ICS | JCK | N140 | P93_24 | P94_40

N#Cc1ccc(C(c2ccc(C#N)cc2)n2cncn2)cc1
inactive: CP297 | CP305 | CP315 | CP325 | CP329 | CP335 | DFO2036 | DIV14 | DIV17 | DIV30 | Dd2 | ECU | FAB9 | GB4 | HB3 | ICS | JCK | N140 | P93_24 | P94_40

NC(=O)c1cnccn1
inactive: CP297 | CP305 | CP315 | CP325 | CP329 | CP335 | DFO2036 | DIV14 | DIV17 | DIV30 | Dd2 | ECU | FAB9 | GB4 | HB3 | ICS | JCK | N140 | P93_24 | P94_40
